Drawing on PubChem BioAssay (Tox21), this text covers Potency for 7 molecules.

Assay [1] can be described thus: qHTS RealTime-Glo MT Cell Viability Assay in HEK293 cells - 0 hour (AID 1224880). Note: top concentration of the series differs between compounds; nearly all actives have a fitted effect of over 45% in size. An outline of the steps: (§1)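 600 HEK293 cells per well, dispensed already mixed with RealTime-Glo MT reagents. Compound dosing came 5 h later. The same wells were read for luminescence at 0, 8, 16, 24, 32 and 40 h of exposure at 37 C.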
Assay [2] can be described thus: A CellTox Green Cytotoxicity Assay to monitor cytotoxicity in HEK293 cells - 32 hour (AID 1224881). Note: nearly all actives have a fitted effect of over 40% in size. In a few lines: (§2)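 Dead-cell fluorescence measured kinetically: asymmetric cyanine dye, HEK293, 600 cells/well, 5 h settle, 23 nL cpd/DMSO, 37 C, reads 0–40 h every 8 h.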
The nature of assay [3]: A CellTox Green Cytotoxicity Assay to monitor cytotoxicity in HepG2 cells - 0 hour (AID 1224882). Note: nearly all actives have a fitted effect of over 35% in size. In a few lines: (§3)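 First, HepG2 cells (600/well) mixed with reagent were plated; second, after 5 h at 37 C they received compounds via pintool; third, fluorescence was measured at 0 h through 40 h at 8 h intervals.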
Assay [4] is described as follows: A CellTox Green Cytotoxicity Assay to monitor cytotoxicity in HepG2 cells - 32 hour (AID 1224883). Note: nearly all actives have a fitted effect of over 50% in size. An outline of the steps: as §3
Assay [5] in a line: qHTS RealTime-Glo MT Cell Viability Assay in HepG2 cells - 16 hour (AID 1224885). Note: nearly all actives have a fitted effect of over 50% in size. An outline of the steps: (§4)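 Viability was tracked continuously by NanoLuc luminescence from prosubstrate reduced by living HepG2 cells, at successive time points over 40 h of compound exposure. Cells with reagent were preincubated 5 h at 37 °C before compound addition.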
A general note: In qHTS, concentration-response curves come from the screen itself.

Assay [6] in a line: qHTS RealTime-Glo MT Cell Viability Assay in HEK293 cells - 24 hour (AID 1224886). Note: top concentration of the series differs between compounds; nearly all actives have a fitted effect of over 50% in size. An outline of the steps:
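Viability tracked continuously by luminescence as live cells reduce a prosubstrate for NanoLuc; HEK293 cells preincubated 5 h, compound-treated at 37 C, and read at 0, 8, 16, 24, 32 and 40 h.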

A short description of assay [7]: qHTS RealTime-Glo MT Cell Viability Assay in HEK293 cells - 8 hour (AID 1224887). Note: nearly all actives have a fitted effect of over 50% in size. Note: potency is the fitted concentration of half-maximal effect. In a few lines:
as §1

Assay [8] can be described thus: A CellTox Green Cytotoxicity Assay to monitor cytotoxicity in HEK293 cells - 16 hour (AID 1224888). Note: nearly all actives have a fitted effect of over 35% in size. An outline of the steps: as §2
Assay [9] is described as follows: qHTS RealTime-Glo MT Cell Viability Assay in HepG2 cells - 0 hour (AID 1224889). Note: nearly all actives have a fitted effect of over 50% in size. In a few lines:
as §4

Assay [10] can be described thus: A CellTox Green Cytotoxicity Assay to monitor cytotoxicity in HepG2 cells - 8 hour (AID 1224890). Note: nearly all actives have a fitted effect of over 45% in size. In a few lines:
as §3

The nature of assay [11]: qHTS assay to identify small molecule antagonists of the estrogen receptor alpha (ER-alpha) signaling pathway using the BG1 cell line in the presence of 0.1 nM 17-beta-estradiol - cell viability counter screen (AID 1259241). Note: nearly all actives have a fitted effect of over 40% in size. In a few lines: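 Live-cell protease activity (CellTiter-Fluor fluorescence, 30 min) was read in the same wells after VM7Luc4E2 cells had been exposed to compounds with 0.1 nM 17beta-estradiol for 22 hr at 37C.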

Assay [12] in a line: qHTS assay to identify small molecule antagonists of the androgen receptor (AR) signaling pathway using the MDA cell line in the presence of 0.5 nM R1881 - cell viability counter screen (AID 1259242). Note: nearly all actives have a fitted effect of over 45% in size. An outline of the steps: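 qHTS format. MDA-kb2 (MMTV-luc, AR/GR responsive) + cpd + 0.5 nM R1881 final, 16 hr 37C/0% CO2 → CellTiter-Fluor 30 min → fluorescence intensity.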
The target of assay [13] is Estrogen receptor (Homo sapiens) (UniProt P03372). Put plainly: qHTS assay to identify small molecule antagonists of the estrogen receptor alpha (ER-alpha) signaling pathway using the BG1 cell line in the presence of 0.1 nM 17-beta-estradiol (AID 1259244). Note: nearly all actives have a fitted effect of over 50% in size. In a few lines:
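Reporter is a stably transfected luciferase under four estrogen responsive elements in VM7Luc4E2 cells expressing native full-length ER-alpha; inhibition of 0.1 nM (final) 17beta-estradiol-driven signal over 22 h is read by luminescence.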

Assay [14] in a line: qHTS assay to identify small molecule HDAC inhibitors (AID 1259364).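 Note: wild-type HCT-116 cells with endogenous class I/II HDAC activity; top concentration of the series differs between compounds; nearly all actives have a fitted effect of over 45% in size.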 In a few lines: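 Quantitative high-throughput format: overnight-seeded HCT-116 cells got compounds for 2 hr at 37C; HDAC-Glo I/II reagent added, 30 min RT, luminescence measured.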
Assay [15] is described as follows: qHTS assay to identify small molecule HDAC inhibitors - cell viability counter screen (AID 1259365). An outline of the steps: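 HCT-116 (wild type), 1,500 cells/well, overnight 37C/5% CO2; compound in DMSO 2hr; CellTiter-Glo 30min RT; luminescence read.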
Assay [16] can be described thus: qHTS assay to identify small molecule agonists of the sonic hedgehog signaling (Shh) pathway - cell viability counter screen (AID 1259366). Note: nearly all actives have a fitted effect of over 50% in size. An outline of the steps: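 CellTiter-Fluor fluorescence read-out, 1 hr at 37C, added after 23hr compound exposure. Cells: 3T3 Gli1-Luc, an NIH/3T3 clone with stably integrated Gli1-Luc reporter, plated 4hr before compound.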

The nature of assay [17]: qHTS assay to identify small molecule antagonists of the sonic hedgehog signaling (Shh) pathway - cell viability counter screen (AID 1259367). Note: nearly all actives have a fitted effect of over 55% in size. An outline of the steps:
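Fluorescence read-out (CellTiter-Fluor, 1 hr at 37C) taken after 23 hr compound treatment of 3T3 Gli1-Luc cells stimulated with conditioned medium. Cells were seeded at 2,000 per well and pre-incubated 4 hr.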

The nature of assay [18]: A CellTox Green Cytotoxicity Assay to monitor cytotoxicity in HEK293 cells - 8 hour (AID 1224884). Note: nearly all actives have a fitted effect of over 35% in size. In a few lines: as §2
Assay [19] can be described thus: qHTS assay to identify small molecule phospholipidosis (PLD) inducers (AID 1259344; active = well fitted curve in the direction sought with a large enough effect; an effect the other way counts as inactive or inconclusive). An outline of the steps: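 Read-out is LipidTOX Red fluorescence (ex 595/em 615) imaged in HepG2 cells after 24 h compound exposure at 37 C, with Hoechst nuclear counterstain (ex 352/em 461) allowing per-cell normalisation.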

Molecules are shown by their SMILES. A number with no mark means an inactive call. Results filed as inconclusive are left out. Active and inactive are the calls of the source. Unless noted, calls come from the whole dose curve; as a rule, active = well fitted curve in the direction sought with a large enough effect in the repeat runs; inconclusive = weak or mixed curves; inactive = no such curve, though single readings can be large; an effect the other way counts as inactive or inconclusive.

Chain of Estrogen receptor (Homo sapiens) (P03372 whole entry, looked up): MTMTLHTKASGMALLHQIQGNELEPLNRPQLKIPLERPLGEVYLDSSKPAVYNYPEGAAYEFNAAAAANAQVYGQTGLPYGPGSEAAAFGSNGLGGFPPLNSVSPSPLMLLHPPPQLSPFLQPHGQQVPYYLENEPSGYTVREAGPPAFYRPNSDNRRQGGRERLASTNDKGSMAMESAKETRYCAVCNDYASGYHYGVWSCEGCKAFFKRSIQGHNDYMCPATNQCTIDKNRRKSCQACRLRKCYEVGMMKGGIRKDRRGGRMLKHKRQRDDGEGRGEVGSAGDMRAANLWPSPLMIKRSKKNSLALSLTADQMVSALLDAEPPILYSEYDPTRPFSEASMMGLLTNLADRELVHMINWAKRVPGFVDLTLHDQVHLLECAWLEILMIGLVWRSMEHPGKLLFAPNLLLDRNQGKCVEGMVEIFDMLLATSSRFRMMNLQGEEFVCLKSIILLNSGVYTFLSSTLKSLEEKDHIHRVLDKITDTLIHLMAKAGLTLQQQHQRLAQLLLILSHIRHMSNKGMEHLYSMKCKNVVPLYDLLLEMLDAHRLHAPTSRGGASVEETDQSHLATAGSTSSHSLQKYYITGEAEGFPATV

For `CC(CO)(CO)C(=O)O`, the Potency entry in [1], in assay [2], in [3], in assay [4], in assay [5] and in assay [6] was “inactive” each time. Further, the Potency entry in assay [7], in assay [8], in assay [9], in [10], in assay [11] and in [12] was “inactive” throughout. For the same molecule, the Potency entry in assay [13], in [14], in assay [15], in assay [16] and in assay [17] was “inactive” each time.
`ClC1=C(Cl)C1(Cl)Cl`: the Potency entry in assay [1], in [2], in assay [3], in [4], in assay [18] and in assay [6] was “inactive” in each case. For the same molecule, the Potency result in assay [7], in assay [8], in assay [9], in [10], in [11] and in [12] was “inactive” each time. The Potency result in [14] and in assay [16] was “inactive” throughout.
Regarding `CCOC(=O)C(C)O` (centres undefined), the Potency entry in assay [1], in [2], in [3], in assay [4], in assay [5] and in assay [6] was “inactive” throughout. Besides, the Potency result in [7], in [8], in [9], in [10], in assay [11] and in [12] was “inactive” throughout. Besides, the Potency entry in assay [14], in [16] and in [17] was “inactive” in each case.
In the case of `Cc1cc(CCC(=O)OCCOCCOCCOC(=O)CCc2cc(C)c(O)c(C(C)(C)C)c2)cc(C(C)(C)C)c1O`, the Potency result in [1], in [2], in assay [3], in [4], in assay [18] and in assay [6] was “inactive” each time. In addition, the Potency result in assay [8], in [9], in assay [10], in assay [11], in [12] and in [14] was “inactive” each time. Moreover, the Potency entry in [15], in assay [16] and in assay [17] was “inactive” throughout. Further, the Potency in [7] was 33.8 µM (active).
With `COc1ccc(CCN(C)CCCN2CCc3cc(OC)c(OC)cc3CC2=O)cc1OC`, the Potency result in assay [1], in assay [2], in assay [3], in assay [4], in assay [6] and in assay [7] was “inactive” each time. Moreover, the Potency result in [8], in assay [9], in assay [10], in assay [11], in assay [12] and in assay [13] was “inactive” in each case. Also, the Potency entry in assay [19], in [14], in [15] and in assay [17] was “inactive” throughout.
On to `Nc1nc(-c2ccc([N+](=O)[O-])cc2)cs1`, for which the Potency result in [1], in assay [2], in assay [3], in [4], in assay [18] and in assay [6] was “inactive” in each case. Further, the Potency entry in assay [7], in [8], in assay [9], in [10], in assay [11] and in [12] was “inactive” in each case. In addition, the Potency entry in [16] and in assay [17] was “inactive” each time.
Turning to `CCOC(=O)N1CCC(Nc2ccc(Cl)cc2N)CC1`, the Potency entry in assay [1], in assay [2], in [3], in assay [4], in assay [5] and in assay [7] was “inactive” in each case. The Potency result in assay [8], in assay [9], in [10], in assay [11], in [12] and in assay [15] was “inactive” each time.
